Shiga toxin inh – Shiga toxin inhibition | Vero cells, Shiga toxin protein synthesis inhibition reporter | inhibition, % at 38.7 µM | 290,000 tested, 9.2% active; in the data active = inhibition mostly above about 28%, no sharp cut-off; inactive = mostly below about 43%; also: 0% is about no effect
Pf growth 48h – inhibits P. falciparum growth in the first generation, 48 h; AID 504832; Potency, µM (top dose mostly 28.7 µM), inactives show at the highest dose activity change, negative = inhibition, usual class: inhibitors; P. falciparum luciferase growth in erythrocytes, 48 h; 310,000 tested, 5.9% active; also: potency is read from the fitted curve at half-maximal effect; % is scaled to controls: 0 for no effect and ±100 for the full control effect
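Compounds are pin-transferred into medium, infected erythrocytes (2% hematocrit, 0.1% parasitemia final) are added, and plates sit one parasite generation at 37 C in 5% CO2. Detection reagent is then added and luminescence measured.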
SARS PLpro yeast – inhibitors of SARS-CoV papain-like protease in yeast; Potency, µM (titrated, usually from 32.9 µM), for the others: top-dose activity, positive = growth rescue, hits mostly activators; 330,000 tested, 0.19% active; S. cerevisiae expressing SARS-CoV PLpro, growth rescue; AID 485353; calls by dose curve; also: potency is read from the fitted curve at half-maximal effect; 0% is about no effect; nearly all actives have a fitted effect of over 55% in size
NS1 inh – inhibitors of influenza NS1 protein function. Potency, µM (titrated, usually from 46.1 µM), for inactives: at the top dose activity, positive = more growth. 270,000 tested, 0.4% active; calls by dose curve; also: potency is read from the fitted curve at half-maximal effect; actives are rising curves; nearly all actives have a fitted effect of over 50% in size
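A cell-based growth assay was used: compounds that relieve NS1-induced slow growth of budding yeast raise OD600. Assay medium was yeast nitrogen base with ammonium sulphate and -URA supplement, pH 6.0, with 2% galactose.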
CHX counter – counter-screen for Shiga toxin inhibitors: cycloheximide protein synthesis inhibition. 300,000 tested, 12% active. cell reporter, cycloheximide protein synthesis inhibition counterscreen. max response, %; in the data active = max response mostly above about 13%, no sharp cut-off; inactive = mostly below about 14%; also: read at 38.3 µM for the half of the compounds with a filed dose; 0% is about no effect
Pf growth 96h – P. falciparum growth inhibition at 96 hour, primary screen for plastid delayed-death inhibitors; P. falciparum luciferase reporter growth, 96 h; Potency, µM (doses to about 28.7 µM), for the others: at the top dose activity change, negative = inhibition, usual class: inhibitors; 320,000 tested, 6.9% active; AID 504834; also: potency is read from the fitted curve at half-maximal effect; % is scaled to controls: 0 for no effect and ±100 for the full control effect
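Two parasite generations (96 h, 37 C, 5% CO2) of compound exposure in infected erythrocytes (0.05% parasitemia, 2% hematocrit). Luciferase-reporter P. falciparum; decreased luminescence indicates inhibited growth, aimed at apicoplast-acting delayed death.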
An asterisk follows results filed as active; [ ] = remark or other dose. The list is not random: actives were taken first. Their share in the collection is about 21%. Unless noted, calls follow the shape of the dose curve; as a rule, active = well fitted inhibition curve with a large enough effect; inconclusive = small, poorly fitted or top-dose-only effect, or another doubt; inactive = no such curve, though single readings can be large or run the other way.

Screening Cc1cc([N+](=O)[O-])cc(C)c1OCC(=O)N/N=C/c1ccc(OC(=O)c2ccccc2)cc1 returned Shiga toxin inh -8, Pf growth 48h inconclusive, SARS PLpro yeast 0%, NS1 inh -16%, CHX counter -2 and Pf growth 96h 2.1µM*.
For COc1ccc(/C=C/C(=O)OCCC(C)C)cc1 the results were Shiga toxin inh 105*, Pf growth 48h 24%, CHX counter 34* and Pf growth 96h 13µM*.
Screening COCCNC(=O)CN1CCN(S(=O)(=O)c2ccc3c(c2)CCCC3)CC1 returned Pf growth 48h -14%, SARS PLpro yeast 5%[6.58 µM] and Pf growth 96h -17%.
For Cc1cc(C(=O)CS(=O)(=O)c2ccccc2)cc(C)c1O the results were Shiga toxin inh 44*, Pf growth 48h 50%, SARS PLpro yeast 0%, NS1 inh 11%, CHX counter 19* and Pf growth 96h 70%.
COc1ccc(C(=O)Nc2ccccc2C(=O)NC(Cc2ccc(O)cc2)C(=O)NNC(=O)c2ccc(C)cc2)cc1 (stereo not drawn) was read as Shiga toxin inh -6, Pf growth 48h inconclusive, SARS PLpro yeast 8%, NS1 inh 15%, CHX counter 9 and Pf growth 96h inconclusive.
O=[N+]([O-])c1cccc(NC2=NCCC2)c1 was read as Shiga toxin inh -5, Pf growth 48h 4%, SARS PLpro yeast 0%, NS1 inh 7%, CHX counter -4 and Pf growth 96h inconclusive.
`c1ccc(CCc2nc3ccccc3[nH]2)cc1` gave Shiga toxin inh 78*, Pf growth 48h 83%, SARS PLpro yeast 1%, NS1 inh -3%, CHX counter 41* and Pf growth 96h 5.9µM*.
Screening COc1ccccc1N(C(=O)c1ccncc1)c1nc(-c2ccc([N+](=O)[O-])cc2)cs1 returned Shiga toxin inh 18, Pf growth 48h 9.3µM*, SARS PLpro yeast -35%, NS1 inh 18%, CHX counter 2 and Pf growth 96h inconclusive.
`COC(=O)Nc1ccc(S(=O)(=O)NCCCCCC(=O)O)cc1` gave Shiga toxin inh 1, Pf growth 48h 7%, SARS PLpro yeast 0%, NS1 inh 0%, CHX counter -2 and Pf growth 96h 2.9µM*.
For O=C(NC1CCCCCC1)c1ccc2nc3cc(Cl)ccc3c(=O)n2c1 the results were Shiga toxin inh -5, Pf growth 48h 4%, SARS PLpro yeast -2%, CHX counter 1 and Pf growth 96h 168%.
`COc1ccc(NC(=O)c2cc(C3CC3)nc3c2cnn3C(C)C)cc1OC` gave Pf growth 48h inconclusive, SARS PLpro yeast -3% and Pf growth 96h 15µM*.
For CCOc1ccc(Nc2nc(N)nc(CSC(=S)N3CCOCC3)n2)cc1 the results were Shiga toxin inh 46, Pf growth 48h -4%, SARS PLpro yeast 1%, NS1 inh 3%, CHX counter 44* and Pf growth 96h -1%.
For COc1ccccc1OC(=O)c1cc(Cl)nc2ccccc12 the results were Shiga toxin inh -3, Pf growth 48h 14%, SARS PLpro yeast -17%, NS1 inh -16%, CHX counter -2 and Pf growth 96h 30%.
`COc1ccc(CN2CCNC(=O)C2CC(=O)NC2CCCC2)c(OC)c1` (stereo not drawn) gave Shiga toxin inh -5, Pf growth 48h inconclusive, SARS PLpro yeast -2%, NS1 inh 7%, CHX counter -2 and Pf growth 96h -11%.
`O=[N+]([O-])c1ccccc1/C=N\Nc1nccs1` gave Shiga toxin inh 11, Pf growth 48h 67%, SARS PLpro yeast 5%, NS1 inh 4%, CHX counter 6 and Pf growth 96h inconclusive.
Cc1cc(C)nc(SCc2ccc([N+](=O)[O-])cc2)n1 was read as Shiga toxin inh 9, Pf growth 48h -21%, SARS PLpro yeast -1%, NS1 inh -4%, CHX counter 0 and Pf growth 96h 26%.
O=C(COC(=O)c1ccc(NC(=O)C2CC=CCC2C(=O)O)cc1)c1ccccc1 (stereo not drawn) was read as Shiga toxin inh 75*, Pf growth 48h 18%, SARS PLpro yeast 1%, NS1 inh 2%, CHX counter 36* and Pf growth 96h -23%.
For CNC(=S)N/N=C(\C)c1ccc2c(c1)OCO2 the results were Shiga toxin inh 26, Pf growth 48h 24%, SARS PLpro yeast 22%, CHX counter 5 and Pf growth 96h inconclusive.
`O=C(N/N=C/c1cc(Cl)cc([N+](=O)[O-])c1O)c1ccccc1NS(=O)(=O)c1cccs1` gave Shiga toxin inh -7, Pf growth 48h 62%, SARS PLpro yeast 4%, NS1 inh 3%, CHX counter -3 and Pf growth 96h 86%.
`CCNC(=O)Nc1ccc(-n2nc(C)c(C(=O)OCC)c2C)nc1` gave Shiga toxin inh -19, Pf growth 48h inconclusive, SARS PLpro yeast -1%, CHX counter 10 and Pf growth 96h inconclusive.
`COc1ccc(C(=O)NCCNc2nc3ccc(C)cc3cc2C#N)cc1` gave Shiga toxin inh 34*, Pf growth 48h inconclusive, SARS PLpro yeast 8%, NS1 inh 7%, CHX counter 23* and Pf growth 96h 9.3µM*.
Screening COCCn1c(SCC(=O)NNC(=O)c2ccccc2)nc2ccccc2c1=O returned Shiga toxin inh -12, Pf growth 48h -14%, SARS PLpro yeast -3%, NS1 inh -8%, CHX counter 2 and Pf growth 96h inconclusive.
For O=C(Nc1ccc(CN2CCOCC2)cc1)c1ccc2ccccc2c1 the results were Shiga toxin inh 46*, Pf growth 48h 24%, SARS PLpro yeast 8%, NS1 inh -2%, CHX counter 59* and Pf growth 96h inconclusive.
For Cc1ccc(NS(=O)(=O)c2cc(OCC(N)=O)c(C)cc2Cl)cc1C the results were Shiga toxin inh -12, Pf growth 48h 12µM*, SARS PLpro yeast -6%, NS1 inh 2%, CHX counter -3 and Pf growth 96h inconclusive.
Screening O=C(CCn1c(=O)c2ccccc2n(Cc2cccnc2)c1=O)NCc1ccc2c(c1)OCO2 returned Shiga toxin inh -5, Pf growth 48h 2%, SARS PLpro yeast -1%, NS1 inh 0%, CHX counter -5 and Pf growth 96h -8%.
For O=C(Nc1ccc2c(c1)OCCO2)C1CCC1 the results were Shiga toxin inh 28, Pf growth 48h 54%, SARS PLpro yeast 3%, NS1 inh -1% and CHX counter 21.
For N/C(=N\OC(=O)Cc1cccc2ccccc12)c1ccccn1 the results were Shiga toxin inh 161*, SARS PLpro yeast 3%, NS1 inh -124%, CHX counter 49* and Pf growth 96h 6%.
Screening COc1cc(/C=N/N=C2/NC(=O)C(CC(=O)O)S2)ccc1OCc1ccc(Cl)cc1 (stereo not drawn) returned Shiga toxin inh 38, Pf growth 48h 41%, SARS PLpro yeast 28%, NS1 inh 7%, CHX counter 20* and Pf growth 96h inconclusive.

From PubChem BioAssay
